HPGD block – HPGD (human) dehydrogenase inhibition. P15428. purified HPGD, NADH fluorescence kinetic, PGE2 substrate. Potency, µM, actives largely listed as inhibitors. 150,000 compounds, 4.3% hits. AID 894
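NADH formation kinetics: reaction with 30 uM PGE2 and 1 mM NAD+ (final), 20 nM enzyme, Tris-HCl pH 8 with Tween 20, after 15 min compound preincubation at room temperature. Fluorescence change, last versus first of five reads.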
PNC inhibitor – inhibitors of perinucleolar compartment assembly. activity change (PNC), negative = inhibition, % at 10 µM. 140,000 compounds, 3.1% hits. PC3M PTB-GFP, PNC prevalence imaging, 16 h; stronger effect = lower value. AID 2417;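 active = readout at or below -70, meaning at least 70% loss of cells showing the perinucleolar compartment, a nuclear body marking cancer cells; inconclusive = readout between -30 and a set limit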
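PC3M cells stably expressing PTB-GFP, 750–1000 cells/well, treated 16 h at 37 °C with compound (23 nl of library stock), in duplicate. After paraformaldehyde fixation and Hoechst stain, imaged at 20x; PNC prevalence scored by image analysis.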
ALDH1A1 block – blocks purified human ALDH1A1 activity; P00352; Potency, µM (top dose mostly 75.3 µM), most hits filed as inhibitors; 220,000 compounds, 7.3% hits; Purified ALDH1A1, NADH fluorescence, propionaldehyde substrate
Target sequence (P00352 whole entry, looked up): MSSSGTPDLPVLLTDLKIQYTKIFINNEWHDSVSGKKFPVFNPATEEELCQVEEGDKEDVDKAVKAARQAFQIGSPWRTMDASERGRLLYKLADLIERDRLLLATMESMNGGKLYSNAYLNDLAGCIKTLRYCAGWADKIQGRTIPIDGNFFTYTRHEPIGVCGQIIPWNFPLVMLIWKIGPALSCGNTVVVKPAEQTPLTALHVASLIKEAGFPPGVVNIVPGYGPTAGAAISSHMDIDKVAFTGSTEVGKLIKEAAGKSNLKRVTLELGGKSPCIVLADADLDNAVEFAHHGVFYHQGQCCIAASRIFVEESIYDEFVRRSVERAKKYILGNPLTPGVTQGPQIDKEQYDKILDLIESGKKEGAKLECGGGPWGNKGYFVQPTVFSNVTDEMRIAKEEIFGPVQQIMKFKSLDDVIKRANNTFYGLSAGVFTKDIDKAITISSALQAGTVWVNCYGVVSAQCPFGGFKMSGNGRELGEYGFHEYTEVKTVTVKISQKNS
Large screens that a line does not name were inactive. Most compounds without a hit are left out; they make up all but 11% or so of the library. Unless noted, calls come from the whole dose curve; as a rule, active = well fitted inhibition curve with a large enough effect (not every such curve was filed as active); inconclusive = small, poorly fitted or top-dose-only effect, or another doubt; inactive = no such curve, though single readings can be large or run the other way.

CC(C)OC(=S)N/C(=N\S(=O)(=O)c1ccccc1)c1ccccc1	HPGD block inconclusive, ALDH1A1 block 11µM
N#C/C(=C\c1ccc(-c2cccc(C(F)(F)F)c2)o1)C(=O)Nn1cnnc1	HPGD block 1.4µM
O=C(NCc1ccco1)c1ccc(Br)s1	HPGD block 16µM, ALDH1A1 block inconclusive
Cc1cc(=O)n(CC(=O)Nc2cc(Cl)ccc2C)c(C(C)C)n1	none (no result: HPGD block, PNC inhibitor)
NC(N)=NCCC[C@H](NC(=O)OCc1ccccc1)C(=O)O	none
Cc1ccc(Nc2ccc(S(=O)(=O)N3CCOCC3)cc2[N+](=O)[O-])c(C)c1	PNC inhibitor inconclusive
[O-]/C(=C(\C(=S)NCCN1CCOCC1)[n+]1ccccc1)c1ccc(Cl)s1	ALDH1A1 block 10µM (no result: HPGD block, PNC inhibitor)
O=c1c(-c2n[nH]c(=S)n2-c2ccccc2)cccn1Cc1cccc(Cl)c1	none (no result: HPGD block, PNC inhibitor)
Cn1c2ccccc2c2ncn(CCN3CCOCC3)c(=O)c21	PNC inhibitor -87, ALDH1A1 block inconclusive (no result: HPGD block)
CCOC(=O)c1c(NC(NC(C)=O)C(Cl)(Cl)Cl)sc(C(C)=O)c1C (centres undefined)	ALDH1A1 block inconclusive
O=c1c2ccccc2c(C=NCCCN2CCOCC2)c(O)n1Cc1ccc2c(c1)OCO2	none (no result: HPGD block, PNC inhibitor)
Cc1ccc(-n2nnnc2Sc2nc([N+](=O)[O-])nn2C)cc1C	none
O=C(O)c1ccc(NS(=O)(=O)c2cc(Cl)ccc2Cl)cc1O	HPGD block inconclusive
CCc1[nH]c(=S)c(C#N)c2c1CCCC2	HPGD block 20µM, ALDH1A1 block inconclusive
CC1CN(S(=O)(=O)c2ccc(C(=O)Nc3ccc(S(=O)(=O)Nc4nccs4)cc3)cc2)CC(C)O1 (centres undefined)	ALDH1A1 block inconclusive
CCOc1ccc(Br)cc1S(=O)(=O)Nc1ccc(Cl)c(S(=O)(=O)N(C)C)c1	ALDH1A1 block 0.35µM (no result: HPGD block)
CC(C)n1c(SCC(N)=O)nc2c1c(=O)[nH]c(=O)n2C	HPGD block inconclusive, ALDH1A1 block 22.4µM
C/C(=N\NC(=O)c1cccc(Br)c1)c1cccc(NC(=O)c2ccc(C)o2)c1	none
COc1cccc(N2C(C(C)=O)=NN(c3ccccc3)C2c2ccc(N3CCOCC3)cc2)c1 (centres undefined)	PNC inhibitor inconclusive, ALDH1A1 block 14µM
CCOC(=O)N1CCC2(CC1)C(C#N)=C(N)Oc1n[nH]c(C)c12	ALDH1A1 block inconclusive
CCOc1ccccc1NC(=O)CSc1nnnn1-c1ccccc1	PNC inhibitor inconclusive, ALDH1A1 block 16µM
CN(c1ccc(C(=O)NCCSCc2ccco2)cc1)S(C)(=O)=O	HPGD block inconclusive, PNC inhibitor inconclusive, ALDH1A1 block 2.5µM
N/C(=N\OC(=O)c1ccc2ccccc2c1)c1ccccn1	none (no result: HPGD block, PNC inhibitor)
CCOC(c1cc(OC)cc([N+](=O)[O-])c1OC)C(C)C(OC)[C@@H](C)/C=C/CC(=O)OC (some centres undefined)	none (no result: HPGD block, PNC inhibitor)
O=C(NNC(=O)C1CCN(Cc2ccccc2)CC1)c1cccc(Cl)c1	none
Nc1cc(=O)[nH]c(SCc2nnc(-c3ccccc3)o2)n1	none
COc1ccccc1NC(=O)c1ccc(-c2ccccc2[N+](=O)[O-])o1	ALDH1A1 block 7.94µM (no result: HPGD block, PNC inhibitor)
CCOc1cc(C(=S)N2CCOCC2)ccc1OC(=O)/C=C/c1ccc(OC)c(OC)c1	none
CC(C)CCNC(=O)NC(=O)COC(=O)C1CCN(S(=O)(=O)c2ccccc2F)CC1	PNC inhibitor inconclusive
Cc1ccsc1/C=N/NS(=O)(=O)c1ccc([N+](=O)[O-])cc1	none
COc1ccc(-c2csc(NC(=O)CN3C(=O)CCC3=O)n2)cc1	none (no result: HPGD block, PNC inhibitor)
O=Nc1c(O)n(Cc2cccc(C(F)(F)F)c2)c2ccccc12	none (no result: HPGD block, PNC inhibitor)
N#CCSc1nnc(Nc2ccccc2)s1	HPGD block 28.2µM, ALDH1A1 block inconclusive
O=C(NCc1ccco1)C12CN(Cc3ccccc3)CC1C(c1cccc([N+](=O)[O-])c1)=NO2 (centres undefined)	PNC inhibitor -86
CC1(C)CC(=O)C(C=NCC(N)=O)=C(O)C1	none
COc1ccc(-c2oc3cc(O[C@@H]4OC(CO)C(O)C(O)C4O)c(OC)c(O)c3c(=O)c2OC)cc1O (some centres undefined)	HPGD block inconclusive (no result: PNC inhibitor)
Nc1ccccc1-c1nc2ccccc2[nH]1	HPGD block inconclusive, PNC inhibitor -83.4, ALDH1A1 block inconclusive
Cc1ccccc1C(=O)NCCCc1ccccc1	HPGD block 14µM
COc1ccc(-n2c(Cc3cccn3C)nnc2SCC(=O)Nc2ccccc2C)cc1	ALDH1A1 block inconclusive
OC(c1ccccc1)c1nccc2ccccc12 (centres undefined)	none (no result: HPGD block, PNC inhibitor)
O=C(NC(c1ccccc1)c1ccccc1)C1CCCN(S(=O)(=O)c2cnc[nH]2)C1 (centres undefined)	none
COc1ccc(COC(=O)c2ccc3c(=O)n4c(nc3c2)CCC4)cc1F	none (no result: HPGD block, PNC inhibitor)
O=C(Nc1ccccc1)c1cc2ccccc2o1	PNC inhibitor -100
Cc1occc1C(=O)NCCCCc1ccccc1	HPGD block 20µM, PNC inhibitor inconclusive, ALDH1A1 block 18µM
COc1cc(CCN2C(=O)N[C@@H](c3cccc(C(F)(F)F)c3)C(C(C)=O)=C2C)cc(OC)c1OC	none
C[C@H]1CCCC=CC2C[C@H](OC(=O)CN(C)C)C[C@@H]2[C@@H](O)/C=C\C(=O)O1 (some centres undefined)	none (no result: PNC inhibitor)

Bioassay records as filed in PubChem.
